Test results from ChEMBL document CHEMBL4296182, “CO-ADD screening of NIH NCI Diversity Set V”.
For part of these data: Entries with a potency or affinity are not part of this list.

Assays:
Staphylococcus aureus = assay: Antibacterial activity against Staphylococcus aureus MRSA ATCC 43300 (CO-ADD:GP_020); MIC in CAMBH media using NBS plates, by Resazurin F(560/590); assay type: functional; conditions: Concentration 20 uM, ASSAY_TEST Inhibition of Bacterial Growth, detection method Resazurin, Fluorescence (ex560/em590), MEDIA CAMHB, plate type 384well, CORNING #3640, time 18 hr
Acinetobacter baumannii = assay: Antibacterial activity against Acinetobacter baumannii ATCC 19606 (CO-ADD:GN_034); MIC in CAMBH media using NBS plates, by Resazurin F(560/590); assay type: functional; conditions: Concentration 20 uM, ASSAY_TEST Inhibition of Bacterial Growth, detection method Resazurin, Fluorescence (ex560/em590), MEDIA CAMHB, plate type 384well, CORNING #3640, time 18 hr
Escherichia coli = assay: Antibacterial activity against Escherichia coli ATCC 25922 (CO-ADD:GN_001); MIC in CAMBH media using NBS plates, by Resazurin F(560/590); assay type: functional; conditions: Concentration 20 uM, ASSAY_TEST Inhibition of Bacterial Growth, detection method Resazurin, Fluorescence (ex560/em590), MEDIA CAMHB, plate type 384well, CORNING #3640, time 18 hr
Klebsiella pneumoniae = conditions: Concentration 20 uM; ASSAY_TEST Inhibition of Bacterial Growth; detection method Absorption (OD600); MEDIA CAMHB; plate type 384well; NBS; CORNING #3640; time 18 hr
Candida albicans = conditions: 20 µM
Cryptococcus neoformans = conditions: Concentration 20 uM; ASSAY_TEST Inhibition of Fungal Growth; detection method Resazurin; Absorption (OD600-OD570); plate type 384well; NBS; CORNING #3640

SMILES	Inhibition (Staphylococcus aureus) [%]	Inhibition (Acinetobacter baumannii) [%]	Inhibition (Escherichia coli) [%]	Inhibition (Klebsiella pneumoniae) [%]	Inhibition (Candida albicans) [%]	Inhibition (Cryptococcus neoformans) [%]
Cn1nc(SCc2ccccc2)c(=O)n(C(c2ccccc2)c2ccccc2)c1=O	19.74	-15.03	11.55	5.74	11	-0.62
Cc1cccc(C)c1NC(=O)Nc1ccc(S(N)(=O)=O)cc1	-3.68	5.47	8.39	5.63	0.87	-12.09
Cc1cc(C)n2c(C)nnc2c1	-1.68	-10.08	5.69	10.38	-0.15	-3
O=C(CSc1nc2ccc([N+](=O)[O-])cc2s1)c1ccc2ccccc2c1	-1.33	12.85	5.26	23.99	1.85	15.23
Cc1ccc(/N=N/c2ccc(C)cc2NC(=O)Nc2ccccc2F)cc1	3.8	6.73	1.93	9.05	6.78	3.6
Nc1cc(Nc2ccc(Br)cc2)nc(N)n1	4.17	10.22	-12.19	18.33	4.62	-4.88
Cc1cccc(N=C(S)Nc2cccc(C)n2)n1	2.02	12.82	3.58	8.62	3.4	-9.05
CCc1cccc2[nH]c3cc([N+](=O)[O-])ccc3c12	6.44	1.17	2.96	-4.47	9.1	12.93
COc1ccc(C(=S)N2CCN(c3ccccc3C)CC2)cc1	6.05	-20.13	15.7	10.93	24.1	-16.11
NC(=O)NC1NC(=O)NC1=O (stereo not drawn) [ALLANTOIN]	12.16	-7.41	9.38	18.45	2.26	-7.8
CCC(CC)c1ncc[nH]1	-6.72	-6.57	9.75	17.39	-1.38	-3.12
Cc1ccc(S(=O)(=O)Oc2cc(N)c3c(n2)CCC3)cc1	2.13	-12.3	7.8	9.4	1.38	-7.75
COc1ccc(C(C)=O)cc1CO/N=C1\CSCc2ccccc21	16.78	9.55	4.94	9.39	18.6	-2.91
Cc1ccc(-n2nnnc2-c2cccnc2)cc1	21.74	-2.15	12.35	4.8	-0.65	-9.13
c1ccc(-n2ncc3cccnc32)cc1	6.65	-2.45	7.04	9.31	-0.36	-9.65
COc1ccc(NC2=NC(C)(CO)CS2)cc1 (stereo not drawn)	33.41	-4.98	1.2	15.06	1.85	5.77
NS(=O)(=O)c1ccc(NC2(C(=O)O)CCCC2)cc1	11.74	13.36	-10.3	11.38	4.41	18.42
COc1ccc2nc3cc(Cl)ccc3c(C#N)c2c1	10.22	12.04	6.91	7.74	4.11	-4.51
O=C1C2C3C=CC(CC3)C2S(=O)(=O)C2C3C=CC(CC3)C12 (stereo not drawn)	13.49	12.35	8.07	7.08	3.05	-7.34

SMILES	Inhibition (Staphylococcus aureus) [%]	Inhibition (Acinetobacter baumannii) [%]	Inhibition (Escherichia coli) [%]	Inhibition (Klebsiella pneumoniae) [%]	Inhibition (Candida albicans) [%]	Inhibition (Cryptococcus neoformans) [%]
CCOC(=O)c1nc(O)c2c3c(sc2n1)CCCC3	16.28	-13.3	15.58	5.02	10	-8.42
O=C(CC1C=Cc2ccccc2N1C(=O)c1ccccc1)c1ccccc1 (stereo not drawn)	3.75	6.29	9.32	9.71	2.1	-5.82
O=[N+]([O-])c1ccc2c3ccccc3[s+]([O-])c2c1 (stereo not drawn)	5.76	5.87	8.3	9.17	6.79	-11.15
CC(C)(C)CC(C)(C)N1CN=C(S)NC1	14.76	8.83	1.22	6.38	1.25	-7.67
CN(/N=N/c1[nH]cnc1C(=O)NN)C1CCCCC1	8.69	8.54	-4.79	11.56	3.97	-4.73
Cc1oc2c(c(C)nn2-c2ccccc2)c(=O)c1Cl	-0.13	-6.85	7.16	9.65	14.3	35.87
O=CN/C=C\c1cc(O)ccc1O	-18.33	-7.5	-8.61	6.52	4.27	7.81
N=C(N)n1c(N)nc2ccccc2c1=O	-3.84	11.96	12.39	5.57	0.23	-13.19
Nc1c(Cl)cc(S(N)(=O)=O)cc1S(N)(=O)=O	4.27	9.37	1.27	26.17	17.5	-1.7
c1ccc2nc(NN=C3CCCCC3)ccc2c1	9.39	-16.84	10.6	9.11	3.78	-6.92
CC(C)(C)n1nc(C2CC2)cc1NC(=O)Nc1ccccc1	5.22	-11.36	8.62	7.92	1.47	-6.02
O=C1CSC(c2cccs2)N1c1nncs1 (stereo not drawn)	13.4	-18.82	13.34	3.03	-0.07	-10.32
COC(=O)[C@H]1[C@H]2C[C@@H]3c4[nH]c5cc(OC)ccc5c4CCN3C[C@H]2C[C@@H](OC(=O)CC(C)=O)[C@@H]1OC	16.88	-0.32	11.28	5.93	-0.86	-1.53
CCN(CC)CCN1C(=O)c2cccc3cc(N)cc(c23)C1=O	-0.77	7.97	10.46	12.53	-0.17	-5.58
Cc1csc(NC(=O)c2ccc(C(=O)Nc3nc(C)cs3)cc2)n1	-1.48	17.46	2.37	21.27	-0.71	-1.68
CSc1cccc(NC(=O)Nc2ccccc2C(N)=O)c1	1.7	10.06	13.89	12.71	-0.32	-13.91
Nc1cc(N)nc(CS)n1	9.52	-5.46	6.53	20.9	-2.73	-6.05
O=[N+]([O-])c1ccccc1/C=C/C=N/N=C/c1ccccc1O	0.05	-15.14	9.06	2.2	2.43	3.86
CCOC(=O)/C=C/c1ccc(C(=O)OCC)[nH]1	42.73	10.2	20.38	8.24	7.12	8.93
